# From PubChem BioAssay
# “And” between values parts separate entries of the source, which are not always exact repeats. Equal values may be shown once. The source made the active and inactive calls.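 Rule for the calls, unless noted: active = inhibition at or above 50% relative to wild type and mutant plate controls; inactive = inhibition below 50%.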
# Experiments:
# [1] = inhibitors of TNFa-induced NFkB p65 translocation, primary screen, imaging, HUVEC, MLSMR starter and 10KST1 sets (AID 438;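 active = inhibition above 20% together with a positive visual image hit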;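 note: compound added about 3h40 before a 20 min TNFalpha stimulation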;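 for inhibition: signal is the nuclear over cytoplasmic p65 intensity ratio per well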); conditions: HUVEC TNFa-induced p65 nuclear translocation; cell count: measured here: nuclei count (cytotoxicity indicator), at 2.08 µM; inhibition: at 2 µM, stronger effect = higher value, 0% TNFa-plus-vehicle, 100% no-TNFa wells
# [2] = inhibitors of mutant huntingtin aggregation, primary screen, imaging, exon1htt(103Q)mCFP cells, high-content imaging (AID 483;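 active = visual image review flags a hit and inhibition of aggregation exceeds 20%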;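 note: compound exposure lasted 3 days before fixation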;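 for nuclei count: percent of the per-plate median nuclei count of sample wells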); conditions: exon1htt(103Q)mCFP cell line, aggregate imaging, at 2 µM; inhibition of aggregation: stronger effect = higher value; nuclei count: measured here: cell count, toxicity
# [3] = inhibitors of E-selectin induction by TNFa, primary screen, imaging, HUVEC, immunofluorescence, MLSMR starter and 10KST1 sets (AID 487;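 active = visually confirmed hit in the image check and inhibition above 20%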;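 for inhibition: signal is fraction of cell area covered by stained E-selectin grains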;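 for nuclei count: 100% = median nuclei count of all wells on the same plate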); conditions: HUVEC TNFalpha-induced E-selectin immunofluorescence imaging, at 2 µM; inhibition: stronger effect = higher value; nuclei count: measured here: cell number, toxicity
# [4] = DUSP6 inhibitors restoring Erk phosphorylation by chemical complementation, primary imaging in DUSP6-transfected HeLa (AID 609;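 active = compounds giving at least 50% inhibition in the cell-based MKP-3 phosphatase rescue imaging test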;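 for inhibition: phospho-Erk level distribution per well compared with pooled transfected vehicle control wells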); conditions: HeLa MKP-3 transfected, phospho-Erk imaging KS statistic, at 10 µM, cells stimulated with TPA for 15 min
# [5] = molecular target: Dual specificity protein phosphatase 6 (Homo sapiens) (UniProt Q16828); assay: as above; conditions: HeLa MKP-3 transfected, phospho-Erk imaging KS statistic; at 10 µM; stronger effect = higher value; cells stimulated with TPA for 15 min
# Dual specificity protein phosphatase 6 (Homo sapiens), sequence (Q16828 whole entry, looked up): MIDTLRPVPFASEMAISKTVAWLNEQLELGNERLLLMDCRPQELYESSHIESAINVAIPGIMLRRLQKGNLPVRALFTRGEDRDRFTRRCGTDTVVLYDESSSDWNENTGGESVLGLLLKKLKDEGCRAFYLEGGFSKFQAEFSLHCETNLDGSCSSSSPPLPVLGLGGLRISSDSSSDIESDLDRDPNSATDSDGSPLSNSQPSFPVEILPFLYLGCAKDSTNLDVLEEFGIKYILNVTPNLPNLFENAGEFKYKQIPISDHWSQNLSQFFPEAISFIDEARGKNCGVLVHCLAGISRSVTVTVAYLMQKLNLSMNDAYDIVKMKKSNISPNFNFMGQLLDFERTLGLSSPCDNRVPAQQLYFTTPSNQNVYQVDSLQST
# [6] = molecular target: Voltage-gated potassium channel subunit beta-2 (Rattus norvegicus) (UniProt P62483); assay: KvBeta enzyme negative modulators, primary screen, biochemical, NADPH fluorescence (AID 622;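 active = fluorescence slope higher than the sample average by over 3 SD, cut at about -0.22 in these data, passing the limit was not always enough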;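 note: slope of raw intensity against log time taken from 70 to 1610 s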); conditions: recombinant KvBeta, 4-cyanobenzaldehyde reduction, at 10 µM, stronger effect = higher value
# Voltage-gated potassium channel subunit beta-2 (Rattus norvegicus), sequence (P62483 whole entry, looked up): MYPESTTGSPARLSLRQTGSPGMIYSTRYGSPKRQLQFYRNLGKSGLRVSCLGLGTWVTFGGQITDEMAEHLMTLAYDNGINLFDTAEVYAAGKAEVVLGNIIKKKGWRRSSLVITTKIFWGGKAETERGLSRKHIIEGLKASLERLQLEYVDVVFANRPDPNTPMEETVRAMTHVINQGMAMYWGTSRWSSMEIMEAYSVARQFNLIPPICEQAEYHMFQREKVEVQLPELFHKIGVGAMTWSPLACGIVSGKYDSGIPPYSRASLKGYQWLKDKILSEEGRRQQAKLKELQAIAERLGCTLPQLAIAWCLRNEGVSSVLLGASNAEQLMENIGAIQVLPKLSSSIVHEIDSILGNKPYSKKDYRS
# [7] = molecular target: Voltage-gated potassium channel subunit beta-2 (Rattus norvegicus) (UniProt P62483); assay: KvBeta positive modulators, primary screen, biochemical, NADPH fluorescence (AID 623;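 active = NADPH fluorescence slope more negative than the mean of all samples by about 3 SD, 99.7% confidence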;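 note: fluorescence intensity change per second fitted from 20 to 320 s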); conditions: Recombinant KvBeta, NADPH fluorescence decrease slope, 10 min; at 10 µM; stronger effect = lower value
# [8] = molecular target: Alpha-2C adrenergic receptor (Homo sapiens) (UniProt P18825); assay: modulators of alpha2C/GIRK thallium flux, primary screen, cell-based, HEK293 alpha2C/GIRK1/2 (AID 624;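 active = fluorescence slope after compound addition differing from the mean of all screened samples at 99.7% confidence, in either direction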;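 note: slope of fluorescence ratio to pre-addition baseline per second over 15 to 24 s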); conditions: thallium flux BTC fluorescence, at 10 µM, actives lie on both sides
# Alpha-2C adrenergic receptor (Homo sapiens), sequence (P18825 whole entry, looked up): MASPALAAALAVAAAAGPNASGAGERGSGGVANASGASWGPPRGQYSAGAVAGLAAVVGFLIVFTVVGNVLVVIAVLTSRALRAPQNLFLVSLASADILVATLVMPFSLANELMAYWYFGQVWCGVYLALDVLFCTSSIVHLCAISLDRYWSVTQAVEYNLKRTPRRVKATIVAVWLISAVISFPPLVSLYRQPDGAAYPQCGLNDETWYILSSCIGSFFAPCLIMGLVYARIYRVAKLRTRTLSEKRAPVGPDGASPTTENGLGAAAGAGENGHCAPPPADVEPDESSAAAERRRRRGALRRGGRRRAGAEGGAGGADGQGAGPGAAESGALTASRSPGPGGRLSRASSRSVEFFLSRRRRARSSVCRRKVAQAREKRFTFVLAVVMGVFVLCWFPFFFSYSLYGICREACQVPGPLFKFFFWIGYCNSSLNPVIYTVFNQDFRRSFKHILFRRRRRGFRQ
# [9] = inhibitors of larval lipid processing in zebrafish, primary screen, whole organism, PED6 fluorescence, gall bladder and intestine (AID 686;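 active = a full or partial loss of lipid-probe fluorescence in the fish gall bladder, intestine or both, judged by eye; inactive = no fluorescence loss, or compound toxic to the fish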;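 note: larvae 5 to 7 days old with five fish per well; signal comes from phospholipase A2 cleavage of quenched PED6 carried via bile; overnight exposure to compound and PED6 before scoring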); conditions: Zebrafish larvae PED6 lipid processing, fluorescence scoring; screened at 20 µM (by protocol)
# [10] = inhibitors of Chlamydomonas gravitaxis, primary screen, whole organism, Chlamydomonas reinhardtii, WT vs cilia-less mutant, absorbance, 96-well (AID 463189); conditions: OD600 absorbance, 2 days, at 10 µM, stronger effect = higher value;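 note: 0% = wild type cc124 cells in DMSO and 100% = ciliumless bld1 mutant cells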
# [11] = inhibitors of Sendai virus-induced IRF3 signaling, primary screen, TLR/RLR signaling modifier project, cell-based, Sendai virus stimulus, luciferase, 10K MLSCN set (AID 602276;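 active = inhibition at or above 50% at 10 µM; inactive = inhibition below 50%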;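 note: firefly luciferase from ISG56 promoter only with Renilla not read in this screen; 0% = Sendai virus plus DMSO and 100% = medium plus DMSO without virus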); conditions: HEK293 RL24 IRF3 luciferase reporter, at 10 µM, stronger effect = higher value
# [12] = inhibitors of poly I:C-induced TLR3 signaling, primary screen, cell-based, poly I:C stimulus, luciferase, 10K MLSCN set (AID 602277;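 active = inhibition of the reporter signal at or above 50%; inactive = inhibition below 50%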); conditions: HEK293-TLR3 RL24 IRF3 luciferase reporter, at 10 µM, stronger effect = higher value
# [13] = measured here: cell density z-score
# [14] = measured here: nuclear c-Myc green intensity z-score
# [15] = measured here: nuclear pErk red intensity z-score, stronger effect = higher value
Structure (SMILES),cell count [1],inhibition [1],inhibition of aggregation [2],nuclei count [2] [%],inhibition [3],nuclei count [3] [%],"z-score [4, 13]","z-score [4, 14]","z-score [4, 15]",inhibition [5],fluorescence slope [6],NADPH fluorescence slope [7],slope [8],outcome [9],inhibition [10],inhibition [11],inhibition [12]
C[C@]12CC[C@@H]3c4ccc(OS(=O)(=O)O)cc4CC[C@H]3[C@@H]1CCC2=O,725,-2.6% (inactive),1.7% (inactive),98.9,-120% (inactive),121,1.77,-0.742,-1.13,1.48% (inactive),-0.507 (inactive),-4.6e-05 (inactive),0.00404 (inactive),inactive,2.37% (inactive),11.2% (inactive),25.7% (inactive)
CC(=O)NCCCCCCNC(C)=O,515,-2% (inactive),-11.6% (inactive),101,5.3% (inactive),114,-1.8,0.662,0.679,10.2% (inactive),-0.45 (inactive),-5.8e-05 (inactive),0.00491 (inactive),inactive,20.9% (inactive),9.84% (inactive),44.8% (inactive)
Cc1cccc(N2C(=O)CC(N3CCN(Cc4ccc(Cl)cc4)CC3)C2=O)c1 (stereo not given),544,-6.1% (inactive),17.3% (inactive),110,-107% (inactive),132,1.1,-1.84,-0.334,3.56% (inactive),-0.551 (inactive),-3.6e-05 (inactive),0.00524 (inactive),inactive,-12.9% (inactive),16.4% (inactive),18% (inactive)
OC[C@H]1O[C@@H](n2cnc3c(Nc4ccccc4)ncnc32)[C@H](O)[C@@H]1O,606,-3.3% (inactive),17.1% (inactive),104,-19.9% (inactive),107,1.07,-1.93,-0.432,-0.828% (inactive),-0.459 (inactive),-4.6e-05 (inactive),0.00784 (inactive),inactive,-14.4% (inactive),-32.6% (inactive),-55.1% (inactive)
COc1ccc(NS(=O)(=O)c2ccc(N)cc2)nn1,634,-10.4% (inactive),-19.4% (inactive),99.2,-67.7% (inactive),114,-2.14,-1.5,2.96,3.45% (inactive),-0.412 (inactive),5.7e-06 (inactive),0.00455 (inactive),inactive,15% (inactive),15.8% (inactive),27.8% (inactive)
Cc1csc(NC(=O)CSc2nsc(SCC(=O)Nc3nc(C)cs3)c2C#N)n1,655,-10.4% (inactive),12.2% (inactive),105,-15.8% (inactive),141,-1.33,0.375,-0.579,6.51% (inactive),-0.37 (inactive),-3.7e-05 (inactive),0.00462 (inactive),inactive,2.21% (inactive),-8.75% (inactive),-83.6% (inactive)
N#Cc1nc(-c2cccs2)oc1NCCc1ccccc1,421,-5.5% (inactive),2.8% (inactive),101,-33.7% (inactive),109,-0.62,-0.621,-1.02,-6.48% (inactive),-0.332 (inactive),1.7e-05 (inactive),0.00708 (inactive),inactive,11.6% (inactive),-37.1% (inactive),-77.6% (inactive)
NC(=O)OCC(COC(N)=O)c1ccccc1,615,-7.6% (inactive),-2.4% (inactive),114,-22.5% (inactive),108,1.02,-0.593,-0.701,3.45% (inactive),-0.44 (inactive),-3.1e-05 (inactive),0.00508 (inactive),inactive,-4.89% (inactive) and -8.93% (inactive),17.5% (inactive),34.3% (inactive)
COC(=O)CSc1nc(C)c(C(C)=O)cc1C#N,505,-8.8% (inactive),5.5% (inactive),86.1,-16.5% (inactive),136,-0.468,-1.01,-0.0332,-8.95% (inactive),-0.376 (inactive),-3.7e-05 (inactive),0.00524 (inactive),inactive,13.8% (inactive),3.96% (inactive),-12.7% (inactive)
C[C@]12CCC(=O)C=C1CC[C@@H]1[C@@H]2C(=O)C[C@@]2(C)[C@H]1CC[C@]2(O)C(=O)CO,603,-6% (inactive),21.4% (inactive),102,-119% (inactive),120,-0.503,-1.16,1.19,-4.44% (inactive),-0.503 (inactive),-3.1e-05 (inactive),0.00463 (inactive),inactive,-0.81% (inactive) and 2.73% (inactive),10.2% (inactive),21.1% (inactive)
C=C1[C@@H](C)C2[C@H](Cc3ccccc3)NC(=O)[C@]23OC(=O)CC[C@H](O)CCC[C@H](C)C/C=C/[C@H]3[C@@H]1O (stereo not given in full),573,-22.6% (inactive),25.7% (inactive),42.3,-47.4% (inactive),104,-1.85,0.937,1.72,5.42% (inactive),-0.464 (inactive),-6.3e-05 (inactive),0.00486 (inactive),inactive,-3.13% (inactive),7.56% (inactive),45.8% (inactive)
CC1C/C=C/C=C/C=C/C=C/C(O[C@@H]2O[C@H](C)[C@@H](O)[C@H](N)[C@@H]2O)CC2OC(O)(CC(O)CC3OC3/C=C/C(=O)O1)CC(O)C2C(=O)O (stereo not given in full),624,-3.2% (inactive),0.7% (inactive),111,-59.4% (inactive),135,-0.528,-0.94,-0.621,11.3% (inactive),-0.469 (inactive),-4.6e-05 (inactive),0.00542 (inactive),inactive,1.43% (inactive),7.33% (inactive),28.4% (inactive)
CN(C)[C@@H]1C(=O)C(C(N)=O)=C(O)[C@@]2(O)C(=O)C3=C(O)c4c(O)ccc(Cl)c4[C@@H](O)[C@H]3C[C@@H]12,524,-3% (inactive),77.8% (active),96.8,-35.1% (inactive),93,0.892,0.579,-1.42,9.37% (inactive),-0.537 (inactive),-2.5e-05 (inactive),0.00572 (inactive),active; no signal in intestine only,54.1% (active) and 88% (active),17.1% (inactive),24.2% (inactive)
CCOC(=O)N1CCN(C(=O)c2cn(CC)c3cc(N4CCN(C)CC4)c(F)cc3c2=O)CC1,544,2.6% (inactive),15.1% (inactive),96,-20.9% (inactive),121,0.456,0.816,-1.34,-7.28% (inactive),-0.267 (inactive),1.3e-05 (inactive),0.00518 (inactive),inactive,15.7% (inactive),21.5% (inactive),21.4% (inactive)
CCC(c1c(C)n(C)n(-c2ccccc2)c1=O)c1c(C)n(C)n(-c2ccccc2)c1=O,550,-4.3% (inactive),27.5% (inactive),89.2,-51.3% (inactive),125,-0.849,-0.188,-0.348,3.66% (inactive),-0.488 (inactive),-0.000154 (inactive),0.00494 (inactive),inactive,5% (inactive),17.6% (inactive),17.1% (inactive)
CC(=O)[C@H]1[C@H](C#N)C[C@H]2[C@@H]3CC=C4C[C@@H](O)CC[C@]4(C)[C@H]3CC[C@@]21C,645,-9.3% (inactive),-4.8% (inactive),106,-91.5% (inactive),119,0.975,-0.917,-0.46,-2.46% (inactive),-0.457 (inactive),-4e-05 (inactive),0.00539 (inactive),inactive,14.4% (inactive),10.7% (inactive),42.4% (inactive)
CCCOc1cccc(C2/C(=C(/O)c3ccccc3)C(=O)C(=O)N2CCN(C)C)c1 (stereo not given),511,-3.9% (inactive),-5.1% (inactive),109,-90.6% (inactive),134,-0.467,0.337,1.7,-0.159% (inactive),-0.431 (inactive),-5.6e-05 (inactive),0.00489 (inactive),inactive,30.4% (inactive),15.1% (inactive),19.2% (inactive)
Cn1c(=O)c2c3c(sc2n2c(SCC(=O)c4ccc(Cl)cc4)nnc12)COC(C)(C)C3,673,-9.1% (inactive),-12.3% (inactive),105,2.7% (inactive),143,-0.121,0.129,-1.03,-3.98% (inactive),-0.53 (inactive),-1.3e-05 (inactive),0.00419 (inactive),inactive,0.223% (inactive),6.06% (inactive),10.6% (inactive)
CCCCN(CCCC)CCCOC(=O)c1ccc(N)cc1,680,-1.8% (inactive),7.7% (inactive),97.6,-60.2% (inactive),130,-0.857,-0.989,0.993,-4.44% (inactive),-0.511 (inactive),-5.7e-05 (inactive),0.00529 (inactive),inactive,12.6% (inactive),-12.8% (inactive),56.3% (active)
Cc1cc(NC(=O)C2=C(O)c3ccccc3S(=O)(=O)N2C)no1,693,-7.5% (inactive),9.1% (inactive),108,-39.3% (inactive),120,0.515,0.415,0.569,7.39% (inactive),-0.538 (inactive),-2.2e-05 (inactive),0.00444 (inactive),inactive,-6.68% (inactive),12.9% (inactive),25.5% (inactive)
